Data reported in the supplement of paper PMC4723716.
± gives the uncertainty stated by the source. Whole data set: some 9,900 compounds, median “viability index relative to DMSO control” near 1, cut for the lowest 2% near 0.85. The sample as a whole holds a higher share of the lowest values than the screen did.

System: Plasmodium falciparum NF54 stage V gametocytes
Experiment: viability index relative to DMSO control (fraction); higher = less gametocyte killing
Conditions: 2.5 µM, incubation time: 72 h
Description: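 Broad DOS informer set and blood-stage-active DOS compounds screened in duplicate at 2.5 µM against P. falciparum NF54 stage V gametocytes with the serum-free one-step SaLSSA (1536-well): 72 h at 37 °C under low oxygen, then saponin lysis and MitoTracker Red CMXRos staining, with high-content imaging. Viability index = viable-object count divided by the plate mean of DMSO wells (0 = killed, about 1 = inactive).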

[1] = library set: Broad Institute DOS
[2] = library set: Broad Institute Blood Stage

SMILES	viability index [1]	viability index [2]
Cc1cccc(S(=O)(=O)N2CC[C@@H]3[C@H]2c2cc(-c4ccccc4F)ccc2N[C@@H]3CO)c1	0.926 ± 0.08	–
Cc1ccccc1-c1ccc([C@@H]2[C@H](CO)N3CCCCN(S(=O)(=O)Cc4ccccc4)C[C@@H]23)cc1	0.74 ± 0.039	–
Cc1noc(C)c1S(=O)(=O)Nc1ccc2c(c1)C(=O)N([C@@H](C)CO)C[C@@H](C)[C@@H](CN(C)C(=O)Nc1cccc3ccccc13)OCCCC[C@H](C)O2	0.828 ± 0.11	–
Cc1ccc(S(=O)(=O)N2CC[C@@H]3[C@@H](CO)Nc4ccc(-c5cccc(C(=O)N(C)C)c5)cc4[C@@H]32)cc1	0.837 ± 0.012	–
COc1ccc2c3c([C@@H](CO)N(C[C@]33CCN(CC4CCOCC4)CC3)C(=O)NC(C)C)n(C)c2c1	0.97 ± 0.013	–
C[C@@H]1C/C=C/C[C@H](c2cccc(Cl)c2)NC(=O)[C@@H](Cc2ccccc2)N(C)C(=O)c2ccccc2O1.C[C@@H]1C/C=C\C[C@H](c2cccc(Cl)c2)NC(=O)[C@@H](Cc2ccccc2)N(C)C(=O)c2ccccc2O1	0.9516 ± 0.0088	–
C[C@@H]1CN([C@H](C)CO)C(=O)c2cccc(NC(=O)c3nc4ccccc4s3)c2O[C@H]1CN(C)C(=O)Nc1ccc2c(c1)OCO2	0.9047 ± 0.0069	–
OC[C@@H]1[C@H](c2ccc(C3=CCCC3)cc2)[C@H]2CN(Cc3ccncc3)CCCCN12	1.05 ± 0.068	–
CC(C)[C@H]1C(=O)N[C@H](c2cccc(Cl)c2)C/C=C/C[C@H](C)Oc2ccccc2C(=O)N1C.CC(C)[C@H]1C(=O)N[C@H](c2cccc(Cl)c2)C/C=C\C[C@H](C)Oc2ccccc2C(=O)N1C	0.9865 ± 0.0032	–
C[C@H](CO)N1C[C@H](C)[C@@H](CN(C)S(=O)(=O)c2ccc([N+](=O)[O-])cc2)OCc2ccccc2-c2c(n(C)c3ccccc23)C1=O	0.896 ± 0.046	–
O=S(=O)(c1ccccc1)N1CCCCN2[C@H](CO)[C@H](c3ccc(C#CC4CCCC4)cc3)[C@H]2C1	0.8253 ± 0.0077	–
COc1ccc(S(=O)(=O)Nc2ccc3c(c2)CC(=O)N([C@@H](C)CO)C[C@H](C)[C@@H](CN(C)Cc2ccc(C(=O)Nc4ccccc4N)cc2)O3)cc1	0.872 ± 0.11	–
CCS(=O)(=O)Nc1ccc2c(c1)C(=O)N(C)[C@@H]1CC[C@H](CC(=O)NC3CCCCC3)O[C@@H]1CO2	0.905 ± 0.12	–
Cc1ccc(OC(=O)N(C)C[C@@H]2OCc3ccccc3-c3ccccc3C(=O)N([C@H](C)CO)C[C@H]2C)cc1	0.834 ± 0.091	–
CN1C(=O)c2cc(NC(=O)c3ccc(F)c(F)c3)ccc2OC[C@@H]2O[C@H](CC(=O)N3CCCCC3)CC[C@H]21	0.986 ± 0.14	–
CC(C)(C)S(=O)N1Cc2cc(C(=O)N3CCN(Cc4ccccc4)CC3)nc(-c3cccc(-c4cc5ccccc5o4)c3)c2[C@H]1CCO (stereo partly drawn)	0.7362 ± 0.0068	–
O=C(Nc1cccc(F)c1)N1CCCCN2[C@H](C1)[C@@H](c1ccc(C#Cc3cccnc3)cc1)[C@@H]2CO	0.81 ± 0.05	–
CO[C@H]1CN(C)C(=O)c2cc(NS(=O)(=O)CC(F)(F)F)ccc2OC[C@@H](C)NC[C@H]1C	1.07 ± 0.0046	–
COc1ccc(S(=O)(=O)Nc2ccc3c(c2)C(=O)N([C@H](C)CO)C[C@H](C)[C@@H](CN(C)Cc2ccc(C(F)(F)F)cc2)OCCCC[C@H](C)O3)cc1	1.07 ± 0.051	–
COc1ccc(S(=O)(=O)N(C)C[C@H]2Oc3c(NC(=O)Nc4cccc5ccccc45)cccc3C(=O)N([C@@H](C)CO)C[C@H]2C)cc1	–	0.767 ± 0.035
C[C@@H]1CN([C@@H](C)CO)C(=O)c2cccc(NC(=O)c3ccc(-c4nccs4)cc3)c2O[C@H]1CN(C)C(=O)Nc1ccc(C(F)(F)F)cc1	1.011 ± 0.0069	–
O=C(c1ccncc1)N1CC2(C1)[C@H](c1ccccc1)[C@@H](CO)N2CC1CC1	1.08 ± 0.016	–
C[C@H]1CN([C@@H](C)CO)C(=O)c2ccccc2-c2ccccc2CO[C@H]1CN(C)C(=O)Nc1cccc(Cl)c1Cl	0.9208 ± 0.0078	–
O=S(=O)(c1ccc(-c2ccccc2)cc1)N1C[C@@H]2N[C@H](C1)[C@@H]2c1ccc(-c2ccncc2)cc1	1.072 ± 0.0057	–

SMILES	viability index [1]	viability index [2]
COc1ccc2c3c([C@H](CO)N(C[C@]33CCN(CC3)C(=O)Nc3cccc(F)c3)C(=O)CN3CCOCC3)n(C)c2c1	0.941 ± 0.018	–
COc1ccc2c3c([C@H](CO)NC[C@]33CN(Cc4ccc(cc4)-c4ccccn4)C3)n(C)c2c1	0.934 ± 0.11	–
C[C@@H]1C/C=C/C[C@@H](c2ccccc2)NC(=O)[C@H](C)N(C)C(=O)c2ccccc2O1.C[C@@H]1C/C=C\C[C@@H](c2ccccc2)NC(=O)[C@H](C)N(C)C(=O)c2ccccc2O1	1 ± 0.069	–
COc1ccccc1C#Cc1ccc([C@@H]2[C@@H](C#N)N(C(=O)C3CCC3)[C@@H]2CO)cc1	1.15 ± 0.082	–
COc1cccc(C#Cc2ccc([C@@H]3[C@@H](C#N)N(C(=O)c4ccccn4)[C@H]3CO)cc2)c1	1.04 ± 0.029	–
O=C(C[C@H]1C=C[C@@H](NC(=O)c2ccncc2)[C@@H](CO)O1)NCC1CC1	1.08 ± 0.03	–
COCC(=O)N1CC(=O)N2[C@H](CO)[C@H](c3ccc(C#CC4CC4)cc3)[C@H]2C1	1.11 ± 0.027	–
CCC(=O)Nc1ccc2c(c1)C(=O)N(C)C[C@@H](OC)[C@H](C)CN(C(=O)Cc1cccnc1)[C@@H](C)CO2	1.13 ± 0.043	–
C[C@@H]1CN([C@H](C)CO)C(=O)c2cc(NS(=O)(=O)c3cn(C)cn3)ccc2O[C@@H](C)CCCCO[C@@H]1CN(C)Cc1ccc2c(c1)OCO2	1.15 ± 0.07	–
COc1ccc2c3c([C@@H](CO)N(C[C@]33CN(C3)C(=O)c3ccccc3F)C(=O)Nc3ccccc3F)n(C)c2c1	0.97 ± 0.053	–
COc1ccc(S(=O)(=O)Nc2ccc3c(c2)[C@H]2C[C@H](CC(=O)N(C)C)O[C@@H](CO)[C@H]2O3)cc1	1.11 ± 0.014	–
CC(C)C#Cc1ccc([C@@H]2[C@H](CO)N3C(=O)CN(C(=O)Cc4ccccc4)C[C@@H]23)cc1	1.1 ± 0.016	–
COCC(=O)NC[C@@H]1[C@H](c2ccccc2)[C@H](CO)N1C(=O)c1ccccc1	0.986 ± 0.17	–
COc1cccc(-c2ccccc2[C@@H]2[C@H](C#N)N(C(=O)c3ccccn3)[C@H]2CO)c1	1.1 ± 0.072	–
O=C(Nc1ccccc1)N1C[C@@H]2N[C@H](C1)[C@H]2c1ccc(-c2ccccc2F)cc1	1.1 ± 0.05	–
COc1ccc(S(=O)(=O)N(C)C[C@H]2OCCCC[C@H](C)Oc3ccc(NC(=O)Cc4ccccc4)cc3C(=O)N([C@@H](C)CO)C[C@H]2C)cc1	0.791 ± 0.031	–
OC[C@@H]1Nc2ccc(C3=CCCCC3)cc2[C@@H]2[C@H]1CCN2Cc1nccs1	1.06 ± 0.059	–
COc1ccccc1C#Cc1ccc([C@H]2[C@H](C#N)N(C(=O)C3CCC3)[C@H]2CO)cc1	1.02 ± 0.025	–
O=S(=O)(c1ccccc1)N1CCCCN2[C@@H](CO)[C@@H](c3ccc(C#CC4CCCC4)cc3)[C@@H]2C1	0.8429 ± 0.006	–
COc1ccc(cc1)S(=O)(=O)N1C[C@@]2(C1)CN([C@H](CO)c1c2c2ccc(OC)cc2n1C)C(=O)CN(C)C	0.841 ± 0.028	–
COc1ccc(S(=O)(=O)Nc2ccc3c(c2)C(=O)N([C@@H](C)CO)C[C@@H](C)[C@@H](CN(C)S(=O)(=O)c2ccc(Cl)cc2)OCCCC[C@H](C)O3)cc1	0.911 ± 0.031	–
O=C([C@@H]1[C@@H](CO)[C@@H]2Cn3c(ccc(C4=CCCC4)c3=O)[C@H]1N2C(=O)c1cccnc1)N1CCOCC1	1.08 ± 0.038	–
O=C(CC1CC1)N1CC[C@@H]2[C@H]1c1cc(-c3ccc(F)cc3)ccc1N[C@@H]2CO	1.046 ± 0.009	–
COc1cccc(C#Cc2ccc([C@H]3[C@@H](CO)N4C(=O)CN(C(=O)Cc5cccnc5)C[C@H]34)cc2)c1	0.804 ± 0.11	–

SMILES	viability index [1]	viability index [2]
COc1ccc2c3c([nH]c2c1)[C@@H](CO)N(Cc1ccccc1)C[C@]31CCN(Cc2cncnc2)CC1	0.849 ± 0.064	–
O=C(Nc1ccc(F)cc1)N1CC(=O)N2[C@H](CO)[C@H](c3ccc(C#Cc4cccnc4)cc3)[C@@H]2C1	1.028 ± 0.0039	–
COc1ccc2c3c([C@H](CO)N(CC4CC4)C[C@]33CCN(CC3)C(=O)NC3CCCC3)n(C)c2c1	0.955 ± 0.05	–
COc1ccc(NC(=O)N(C)C[C@@H]2Oc3c(NC(=O)CCCCCC(=O)Nc4ccccc4N)cccc3C(=O)N([C@@H](C)CO)C[C@H]2C)cc1	1.07 ± 0.091	–
CCS(=O)(=O)Nc1ccc2c(c1)C(=O)N(C)[C@H]1CC[C@H](CC(=O)NCCCN3CCOCC3)O[C@@H]1CO2	1.03 ± 0.07	–
O=C(c1ccc2c(c1)OCO2)N1C[C@@H]2N[C@H](C1)[C@@H]2c1ccc(/C=C/c2ccccc2)cc1	0.731 ± 0.086	–
COc1ccc(C#Cc2cccc(-c3nc(C(=O)Nc4ccc(-c5ccccc5)cc4)cc4c3[C@@H](CCO)N(S(=O)C(C)(C)C)C4)c2)cc1OC (stereo partly drawn)	1.016 ± 0.0075	–
COc1ccccc1NC(=O)Nc1ccc2c(c1)OC[C@@H](C)N(Cc1ccccc1Cl)C[C@@H](C)[C@H](OC)CN(C)C2=O	–	0.821 ± 0.053
COc1ccc2c3c([C@@H](CO)N(Cc4nccs4)C[C@]33CCN(CC4CCCC4)CC3)n(C)c2c1	0.848 ± 0.029	–
O=C(Nc1cc(F)ccc1F)N1CCCCN2[C@H](CO)[C@H](c3ccc(C4=CCCCC4)cc3)[C@@H]2C1	0.935 ± 0.14	–
CN(C)C(=O)c1cccc(-c2cccc(-c3nc(C(=O)N4CCCCC4)cc4c3[C@H](CCO)N([S@@](=O)C(C)(C)C)C4)c2)c1	1.04 ± 0.0013	–
C[C@@H]1CN([C@H](C)CO)C(=O)c2ccccc2-c2ccccc2CO[C@H]1CN(C)C(=O)Nc1cccc(Cl)c1Cl	0.863 ± 0.045	–
COc1ccc(S(=O)(=O)Nc2ccc3c(c2)C(=O)N([C@H](C)CO)C[C@@H](C)[C@@H](CN(C)S(=O)(=O)c2ccc(Cl)cc2)OCCCC[C@@H](C)O3)cc1	0.533 ± 0.11	–
CN(C)CC(=O)N1[C@H](C#N)[C@H](c2ccccc2-c2ccccc2F)[C@@H]1CO	1.1 ± 0.066	–
COc1ccc2c3c([C@@H](CO)N(Cc4ccccc4Cl)C[C@]33CCN(CC3)C(=O)CC3CC3)n(C)c2c1	0.939 ± 0.025	–
CN1C(=O)c2cc(NC(=O)C3CCOCC3)ccc2OC[C@@H]2O[C@H](CC(=O)NCc3ccccc3F)CC[C@H]21	1.04 ± 0.032	–
Cc1noc(C)c1S(=O)(=O)Nc1ccc2c(c1)C(=O)N([C@@H](C)CO)C[C@@H](C)[C@@H](CN(C)C(=O)Nc1cccc3ccccc13)OCCCC[C@@H](C)O2	0.893 ± 0.066	–
Cc1noc(C)c1S(=O)(=O)Nc1ccc2c(c1)C(=O)N([C@@H](C)CO)C[C@H](C)[C@@H](CN(C)C(=O)Nc1cccc3ccccc13)OCCCC[C@H](C)O2	0.984 ± 0.043	–
O=C(C[C@@H]1C[C@H]2c3cc(NS(=O)(=O)c4ccccc4)ccc3O[C@H]2[C@@H](CO)O1)N1CCOCC1	1.05 ± 0.026	–
CC(C)CC#Cc1ccc([C@@H]2[C@@H](CO)N3CCCCN(C(=O)Nc4ccccc4)C[C@H]23)cc1	0.844 ± 0.032	–
Cc1noc(C)c1NC(=O)N(C)C[C@H]1Oc2ccc(NC(=O)Cc3cn(C)c4ccccc34)cc2CC(=O)N([C@@H](C)CO)C[C@H]1C	0.941 ± 0.2	–
COc1ccc(-c2ccccc2[C@@H]2[C@@H](CO)N(C(=O)C3CCC3)[C@H]2C#N)cc1	1.17 ± 0.15	–
O=C(C[C@H]1CC[C@H](NC(=O)C2CC2)[C@@H](CO)O1)Nc1ccccc1	0.981 ± 0.031	–
